According to the supplement of paper PMC11732987, “Enantioselective OTUD7B fragment discovery through chemoproteomics screening and high-throughput optimisation” (Communications Chemistry, 2025):

Experiments:
Experiment in all cases: log2 ratio of Biotin-Ahx-Ub-VS probe labelling (fragment/DMSO); higher = less target engagement (more negative = stronger competition), active = hit call of the paper (q ≤ 0.05, log2 ratio ≤ -1)
Conditions in all cases: compound concentration: 200 uM; treatment time: 3 h
USP42 = target: T1, USP42 (UniProt Q9H9J4)
T1 sequence (whole entry): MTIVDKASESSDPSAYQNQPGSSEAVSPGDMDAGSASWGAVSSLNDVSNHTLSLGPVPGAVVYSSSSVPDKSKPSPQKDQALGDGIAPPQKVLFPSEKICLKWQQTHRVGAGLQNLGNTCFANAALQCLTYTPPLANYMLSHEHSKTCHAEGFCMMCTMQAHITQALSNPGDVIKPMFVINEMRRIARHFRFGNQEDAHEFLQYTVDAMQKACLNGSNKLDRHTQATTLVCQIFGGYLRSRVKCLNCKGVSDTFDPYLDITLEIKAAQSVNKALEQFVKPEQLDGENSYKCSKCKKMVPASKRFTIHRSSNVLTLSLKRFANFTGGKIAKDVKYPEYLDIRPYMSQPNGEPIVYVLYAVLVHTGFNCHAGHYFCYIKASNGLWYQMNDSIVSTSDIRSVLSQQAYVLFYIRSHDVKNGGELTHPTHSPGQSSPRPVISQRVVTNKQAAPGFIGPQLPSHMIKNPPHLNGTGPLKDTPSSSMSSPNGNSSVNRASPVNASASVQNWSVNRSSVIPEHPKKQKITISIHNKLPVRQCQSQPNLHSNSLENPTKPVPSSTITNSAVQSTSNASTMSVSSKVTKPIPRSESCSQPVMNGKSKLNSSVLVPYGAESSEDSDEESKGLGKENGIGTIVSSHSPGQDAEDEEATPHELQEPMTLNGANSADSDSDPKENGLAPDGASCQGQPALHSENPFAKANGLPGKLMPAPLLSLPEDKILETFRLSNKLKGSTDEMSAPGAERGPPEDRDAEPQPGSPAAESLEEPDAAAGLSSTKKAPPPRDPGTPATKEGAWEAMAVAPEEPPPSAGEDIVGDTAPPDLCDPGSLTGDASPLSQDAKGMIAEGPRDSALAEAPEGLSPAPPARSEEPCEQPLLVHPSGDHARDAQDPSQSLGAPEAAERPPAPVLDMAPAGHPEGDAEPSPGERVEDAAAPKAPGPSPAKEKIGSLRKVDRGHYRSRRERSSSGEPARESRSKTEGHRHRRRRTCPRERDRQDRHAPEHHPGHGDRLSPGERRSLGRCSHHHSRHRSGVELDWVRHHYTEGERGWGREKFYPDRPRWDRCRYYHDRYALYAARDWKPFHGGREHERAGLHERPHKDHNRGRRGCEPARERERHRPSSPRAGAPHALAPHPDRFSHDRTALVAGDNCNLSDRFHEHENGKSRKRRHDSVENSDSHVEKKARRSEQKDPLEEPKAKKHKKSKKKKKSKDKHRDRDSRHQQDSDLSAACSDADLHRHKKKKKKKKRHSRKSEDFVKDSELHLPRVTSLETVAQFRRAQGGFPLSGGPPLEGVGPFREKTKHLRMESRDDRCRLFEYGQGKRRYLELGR
How it was run: (§1)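 Using Biotin-Ahx-Ub-VS at 0.5 µM final for 1 h, DUBs were labelled in HEK293T lysate (495 µg per sample) that had first been treated in triplicate with fragment at 200 µM or vehicle for 3 h. NeutrAvidin enrichment, LysC and trypsin digestion and diaPASEF LC-MS/MS followed. Spectronaut label-free quantities were global-median-normalised. Values are average log2 fragment/vehicle ratios by unpaired t-test, using proteins with ≥2 unique peptides.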

USP46 = USP46 (UniProt P62068)
Sequence of USP46 (P62068 whole entry): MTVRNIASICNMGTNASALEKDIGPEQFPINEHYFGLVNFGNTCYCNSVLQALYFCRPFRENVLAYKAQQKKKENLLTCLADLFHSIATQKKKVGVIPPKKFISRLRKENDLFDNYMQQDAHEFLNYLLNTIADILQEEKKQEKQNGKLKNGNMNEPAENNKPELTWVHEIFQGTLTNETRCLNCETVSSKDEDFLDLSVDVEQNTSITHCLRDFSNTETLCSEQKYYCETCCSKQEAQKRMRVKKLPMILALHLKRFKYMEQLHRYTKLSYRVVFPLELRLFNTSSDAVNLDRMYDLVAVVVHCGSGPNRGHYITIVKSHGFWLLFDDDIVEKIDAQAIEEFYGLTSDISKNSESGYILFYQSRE
How it was run: as §1

USP47 = target: T2, USP47 (UniProt Q96K76)
T2 sequence (whole entry): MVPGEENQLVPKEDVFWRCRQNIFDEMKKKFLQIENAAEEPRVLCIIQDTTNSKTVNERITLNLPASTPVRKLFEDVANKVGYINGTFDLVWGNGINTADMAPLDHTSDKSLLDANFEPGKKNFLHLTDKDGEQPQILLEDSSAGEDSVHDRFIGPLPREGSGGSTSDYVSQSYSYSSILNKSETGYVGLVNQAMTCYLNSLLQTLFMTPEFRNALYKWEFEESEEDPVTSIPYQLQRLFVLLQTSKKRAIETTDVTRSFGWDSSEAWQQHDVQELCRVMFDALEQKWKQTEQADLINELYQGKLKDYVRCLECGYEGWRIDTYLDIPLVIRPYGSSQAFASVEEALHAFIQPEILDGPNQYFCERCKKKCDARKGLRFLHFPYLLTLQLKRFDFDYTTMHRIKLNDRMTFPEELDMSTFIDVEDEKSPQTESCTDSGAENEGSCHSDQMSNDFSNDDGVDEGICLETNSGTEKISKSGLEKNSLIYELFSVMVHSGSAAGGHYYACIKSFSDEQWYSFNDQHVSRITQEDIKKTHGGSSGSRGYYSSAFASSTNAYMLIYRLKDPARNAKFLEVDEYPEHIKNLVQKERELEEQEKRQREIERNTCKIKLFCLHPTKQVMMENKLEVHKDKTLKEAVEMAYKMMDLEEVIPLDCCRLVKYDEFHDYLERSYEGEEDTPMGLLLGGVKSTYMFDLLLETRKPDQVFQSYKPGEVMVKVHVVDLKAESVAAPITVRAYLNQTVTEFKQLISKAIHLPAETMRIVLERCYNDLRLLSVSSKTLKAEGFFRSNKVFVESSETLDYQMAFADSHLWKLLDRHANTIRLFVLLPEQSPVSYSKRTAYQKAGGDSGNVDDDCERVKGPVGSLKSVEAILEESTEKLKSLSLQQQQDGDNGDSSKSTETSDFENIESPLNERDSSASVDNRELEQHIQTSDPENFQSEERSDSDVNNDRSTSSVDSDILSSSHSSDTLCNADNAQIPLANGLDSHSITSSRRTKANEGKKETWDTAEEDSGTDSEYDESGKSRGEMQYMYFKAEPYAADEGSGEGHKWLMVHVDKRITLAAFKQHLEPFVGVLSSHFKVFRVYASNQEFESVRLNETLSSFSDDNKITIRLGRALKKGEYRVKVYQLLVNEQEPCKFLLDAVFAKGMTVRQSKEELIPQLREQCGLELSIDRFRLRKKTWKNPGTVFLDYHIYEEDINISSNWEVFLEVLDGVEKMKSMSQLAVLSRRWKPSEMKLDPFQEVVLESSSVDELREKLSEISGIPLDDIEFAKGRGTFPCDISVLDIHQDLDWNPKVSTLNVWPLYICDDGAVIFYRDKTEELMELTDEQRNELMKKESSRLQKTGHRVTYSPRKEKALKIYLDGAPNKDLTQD
How it was run: as §1

USP48 = target: T3, USP48 (UniProt Q86UV5)
T3 sequence (whole entry): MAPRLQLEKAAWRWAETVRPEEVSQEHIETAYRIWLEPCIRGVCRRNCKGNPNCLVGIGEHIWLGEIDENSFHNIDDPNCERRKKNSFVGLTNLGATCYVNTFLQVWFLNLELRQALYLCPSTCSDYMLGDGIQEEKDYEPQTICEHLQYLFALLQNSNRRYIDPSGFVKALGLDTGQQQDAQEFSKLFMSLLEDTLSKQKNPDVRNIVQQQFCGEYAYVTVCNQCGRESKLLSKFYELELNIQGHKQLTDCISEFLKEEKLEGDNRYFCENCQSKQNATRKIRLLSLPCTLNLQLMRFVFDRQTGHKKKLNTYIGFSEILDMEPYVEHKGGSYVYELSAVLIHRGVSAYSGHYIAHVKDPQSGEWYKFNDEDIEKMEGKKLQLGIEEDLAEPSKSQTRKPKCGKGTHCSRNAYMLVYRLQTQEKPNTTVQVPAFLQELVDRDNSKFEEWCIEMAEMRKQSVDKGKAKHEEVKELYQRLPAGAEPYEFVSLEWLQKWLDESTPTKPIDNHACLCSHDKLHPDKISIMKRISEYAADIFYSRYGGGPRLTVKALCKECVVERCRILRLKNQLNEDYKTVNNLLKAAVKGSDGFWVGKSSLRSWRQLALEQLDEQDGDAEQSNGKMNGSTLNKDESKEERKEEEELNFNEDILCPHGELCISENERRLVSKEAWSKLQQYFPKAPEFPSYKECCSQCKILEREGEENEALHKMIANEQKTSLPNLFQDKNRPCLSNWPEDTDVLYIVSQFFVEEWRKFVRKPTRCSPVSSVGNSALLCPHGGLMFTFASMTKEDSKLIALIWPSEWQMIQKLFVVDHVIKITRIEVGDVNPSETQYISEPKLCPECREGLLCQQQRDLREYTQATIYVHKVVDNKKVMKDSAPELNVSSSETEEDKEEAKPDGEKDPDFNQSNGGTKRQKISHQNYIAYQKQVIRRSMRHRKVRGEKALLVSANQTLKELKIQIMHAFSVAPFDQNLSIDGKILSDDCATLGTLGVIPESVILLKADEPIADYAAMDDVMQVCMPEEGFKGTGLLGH
How it was run: as §1

USP5 = target: T4, USP5 (UniProt P45974)
T4 sequence (whole entry): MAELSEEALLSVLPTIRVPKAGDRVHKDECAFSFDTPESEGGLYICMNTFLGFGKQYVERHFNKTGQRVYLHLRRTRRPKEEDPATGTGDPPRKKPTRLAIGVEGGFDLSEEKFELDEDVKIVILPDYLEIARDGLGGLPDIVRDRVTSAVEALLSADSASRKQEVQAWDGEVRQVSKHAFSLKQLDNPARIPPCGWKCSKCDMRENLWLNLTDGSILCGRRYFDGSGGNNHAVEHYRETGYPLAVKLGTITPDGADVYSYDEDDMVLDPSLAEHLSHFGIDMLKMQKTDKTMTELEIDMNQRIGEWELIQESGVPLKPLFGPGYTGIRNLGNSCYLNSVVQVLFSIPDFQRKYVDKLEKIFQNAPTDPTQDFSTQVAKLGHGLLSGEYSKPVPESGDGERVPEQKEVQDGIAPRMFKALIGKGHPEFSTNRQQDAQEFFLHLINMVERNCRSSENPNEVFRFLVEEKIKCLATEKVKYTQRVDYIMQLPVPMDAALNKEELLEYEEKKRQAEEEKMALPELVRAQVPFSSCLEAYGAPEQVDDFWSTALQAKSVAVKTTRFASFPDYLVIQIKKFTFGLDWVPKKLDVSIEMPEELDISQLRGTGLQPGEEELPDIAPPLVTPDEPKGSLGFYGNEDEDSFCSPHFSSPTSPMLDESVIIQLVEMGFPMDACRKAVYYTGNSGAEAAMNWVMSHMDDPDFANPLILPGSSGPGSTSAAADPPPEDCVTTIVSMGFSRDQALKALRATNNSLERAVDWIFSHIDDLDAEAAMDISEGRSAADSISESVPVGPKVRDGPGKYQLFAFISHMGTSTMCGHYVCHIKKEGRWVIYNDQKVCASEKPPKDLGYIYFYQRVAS
How it was run: as §1

USP54 = USP54 (UniProt Q70EL1)
Sequence of USP54 (Q70EL1 whole entry): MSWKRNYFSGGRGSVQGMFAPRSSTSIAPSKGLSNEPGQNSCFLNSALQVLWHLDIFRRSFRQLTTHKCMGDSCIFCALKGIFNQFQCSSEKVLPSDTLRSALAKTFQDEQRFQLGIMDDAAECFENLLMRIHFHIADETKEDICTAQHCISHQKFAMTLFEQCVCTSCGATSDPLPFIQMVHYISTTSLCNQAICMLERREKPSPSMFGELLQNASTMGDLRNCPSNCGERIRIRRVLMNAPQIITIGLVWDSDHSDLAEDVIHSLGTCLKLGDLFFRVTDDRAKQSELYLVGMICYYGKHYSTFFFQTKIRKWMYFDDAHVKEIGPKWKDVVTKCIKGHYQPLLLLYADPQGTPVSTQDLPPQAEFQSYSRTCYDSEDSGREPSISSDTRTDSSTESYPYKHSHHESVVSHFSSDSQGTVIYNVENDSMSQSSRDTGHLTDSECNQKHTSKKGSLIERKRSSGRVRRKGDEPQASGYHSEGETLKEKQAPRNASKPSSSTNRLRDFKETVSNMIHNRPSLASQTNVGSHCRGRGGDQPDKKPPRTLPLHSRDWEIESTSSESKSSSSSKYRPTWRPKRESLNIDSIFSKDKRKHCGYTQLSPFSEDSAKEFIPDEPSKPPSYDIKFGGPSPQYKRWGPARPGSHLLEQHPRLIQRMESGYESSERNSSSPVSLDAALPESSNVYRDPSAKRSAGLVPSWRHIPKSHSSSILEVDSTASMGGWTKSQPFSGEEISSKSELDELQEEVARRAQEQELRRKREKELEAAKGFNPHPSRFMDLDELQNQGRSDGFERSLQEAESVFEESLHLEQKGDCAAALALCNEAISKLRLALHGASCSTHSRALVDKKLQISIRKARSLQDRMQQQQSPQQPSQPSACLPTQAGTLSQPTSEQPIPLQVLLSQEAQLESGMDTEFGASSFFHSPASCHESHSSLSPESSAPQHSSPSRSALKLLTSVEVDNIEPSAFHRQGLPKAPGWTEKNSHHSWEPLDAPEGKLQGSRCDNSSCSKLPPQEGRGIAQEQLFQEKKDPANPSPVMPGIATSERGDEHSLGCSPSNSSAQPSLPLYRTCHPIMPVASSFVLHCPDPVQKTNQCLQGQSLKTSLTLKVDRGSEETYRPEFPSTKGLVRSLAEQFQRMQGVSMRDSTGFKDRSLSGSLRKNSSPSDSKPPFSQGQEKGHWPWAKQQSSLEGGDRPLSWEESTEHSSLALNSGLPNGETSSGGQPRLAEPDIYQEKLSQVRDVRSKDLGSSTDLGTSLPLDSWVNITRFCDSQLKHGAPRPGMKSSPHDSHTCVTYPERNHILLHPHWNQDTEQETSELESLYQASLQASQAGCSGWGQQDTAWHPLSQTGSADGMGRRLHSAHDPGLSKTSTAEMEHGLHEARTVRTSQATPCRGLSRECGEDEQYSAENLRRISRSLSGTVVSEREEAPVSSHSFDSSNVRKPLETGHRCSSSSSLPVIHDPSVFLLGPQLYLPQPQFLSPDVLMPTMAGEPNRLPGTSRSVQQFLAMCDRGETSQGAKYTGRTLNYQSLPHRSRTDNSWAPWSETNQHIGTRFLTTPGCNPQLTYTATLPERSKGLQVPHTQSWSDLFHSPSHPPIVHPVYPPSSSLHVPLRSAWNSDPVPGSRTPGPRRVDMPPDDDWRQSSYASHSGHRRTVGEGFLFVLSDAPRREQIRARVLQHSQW
How it was run: as §1

USP7 = USP7 (UniProt Q93009)
Sequence of USP7 (Q93009 whole entry, looked up): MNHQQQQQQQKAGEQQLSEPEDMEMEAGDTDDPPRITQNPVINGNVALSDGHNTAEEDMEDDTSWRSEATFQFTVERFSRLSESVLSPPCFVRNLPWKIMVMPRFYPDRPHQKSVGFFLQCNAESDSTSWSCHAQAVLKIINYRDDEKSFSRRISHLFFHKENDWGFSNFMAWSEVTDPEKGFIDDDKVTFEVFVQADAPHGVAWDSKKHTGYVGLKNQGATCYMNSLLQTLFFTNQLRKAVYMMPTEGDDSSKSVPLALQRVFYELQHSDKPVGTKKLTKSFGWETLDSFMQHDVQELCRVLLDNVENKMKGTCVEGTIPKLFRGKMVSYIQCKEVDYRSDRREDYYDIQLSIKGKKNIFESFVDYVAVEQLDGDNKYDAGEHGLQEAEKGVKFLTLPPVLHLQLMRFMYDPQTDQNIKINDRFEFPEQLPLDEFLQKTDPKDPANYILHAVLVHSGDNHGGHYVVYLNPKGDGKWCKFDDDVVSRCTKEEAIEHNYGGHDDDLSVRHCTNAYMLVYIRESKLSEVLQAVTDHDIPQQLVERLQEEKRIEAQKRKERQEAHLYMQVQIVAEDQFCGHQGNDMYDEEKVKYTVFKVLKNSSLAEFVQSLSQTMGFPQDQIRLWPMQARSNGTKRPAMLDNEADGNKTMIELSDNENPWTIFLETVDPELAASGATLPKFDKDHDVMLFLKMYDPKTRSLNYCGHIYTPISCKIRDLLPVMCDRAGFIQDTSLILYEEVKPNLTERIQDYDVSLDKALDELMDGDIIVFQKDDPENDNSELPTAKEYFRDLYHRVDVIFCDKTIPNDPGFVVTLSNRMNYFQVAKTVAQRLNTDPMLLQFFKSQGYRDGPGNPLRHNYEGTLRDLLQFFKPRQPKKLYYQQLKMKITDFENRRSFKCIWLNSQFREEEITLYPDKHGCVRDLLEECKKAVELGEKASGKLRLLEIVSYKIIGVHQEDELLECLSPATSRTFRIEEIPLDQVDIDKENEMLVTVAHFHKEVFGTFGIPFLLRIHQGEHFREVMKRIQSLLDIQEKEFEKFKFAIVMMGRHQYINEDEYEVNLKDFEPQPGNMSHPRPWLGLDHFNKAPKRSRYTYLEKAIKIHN
How it was run: as §1

USP8 = target: T5, USP8 (UniProt P40818)
T5 sequence (whole entry): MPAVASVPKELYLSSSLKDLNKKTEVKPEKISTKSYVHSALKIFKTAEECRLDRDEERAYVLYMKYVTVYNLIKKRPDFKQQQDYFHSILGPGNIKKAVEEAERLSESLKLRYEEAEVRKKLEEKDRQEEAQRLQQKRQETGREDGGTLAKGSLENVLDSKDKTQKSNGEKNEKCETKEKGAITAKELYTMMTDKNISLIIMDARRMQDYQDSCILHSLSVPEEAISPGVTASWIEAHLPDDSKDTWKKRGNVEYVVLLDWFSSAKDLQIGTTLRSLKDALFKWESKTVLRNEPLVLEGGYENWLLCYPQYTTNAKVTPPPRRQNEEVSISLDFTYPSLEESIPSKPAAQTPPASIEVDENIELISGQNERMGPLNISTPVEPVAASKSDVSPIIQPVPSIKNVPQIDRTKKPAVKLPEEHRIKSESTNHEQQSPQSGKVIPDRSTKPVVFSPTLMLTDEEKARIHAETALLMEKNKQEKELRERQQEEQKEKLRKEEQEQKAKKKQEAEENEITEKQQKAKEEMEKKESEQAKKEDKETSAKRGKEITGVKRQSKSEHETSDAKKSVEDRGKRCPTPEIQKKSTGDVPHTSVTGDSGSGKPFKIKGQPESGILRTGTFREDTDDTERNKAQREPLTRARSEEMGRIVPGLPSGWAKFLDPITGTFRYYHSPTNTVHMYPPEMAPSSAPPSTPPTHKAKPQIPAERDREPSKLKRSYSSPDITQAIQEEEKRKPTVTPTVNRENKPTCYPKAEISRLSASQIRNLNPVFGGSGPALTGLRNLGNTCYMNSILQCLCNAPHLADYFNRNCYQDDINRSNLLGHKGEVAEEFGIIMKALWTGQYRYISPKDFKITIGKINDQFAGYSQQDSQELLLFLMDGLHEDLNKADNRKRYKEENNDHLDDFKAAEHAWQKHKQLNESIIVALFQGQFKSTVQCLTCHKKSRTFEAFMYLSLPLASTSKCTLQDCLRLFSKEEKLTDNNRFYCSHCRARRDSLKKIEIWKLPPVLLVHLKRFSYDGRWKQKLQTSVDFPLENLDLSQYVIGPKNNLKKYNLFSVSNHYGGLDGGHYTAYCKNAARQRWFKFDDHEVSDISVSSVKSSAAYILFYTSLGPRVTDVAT
How it was run: as §1

USP9X = USP9X (UniProt Q93008)
How it was run: as §1

UniProt O00487 = target: UniProt O00487
Sequence of UniProt O00487 (O00487 whole entry): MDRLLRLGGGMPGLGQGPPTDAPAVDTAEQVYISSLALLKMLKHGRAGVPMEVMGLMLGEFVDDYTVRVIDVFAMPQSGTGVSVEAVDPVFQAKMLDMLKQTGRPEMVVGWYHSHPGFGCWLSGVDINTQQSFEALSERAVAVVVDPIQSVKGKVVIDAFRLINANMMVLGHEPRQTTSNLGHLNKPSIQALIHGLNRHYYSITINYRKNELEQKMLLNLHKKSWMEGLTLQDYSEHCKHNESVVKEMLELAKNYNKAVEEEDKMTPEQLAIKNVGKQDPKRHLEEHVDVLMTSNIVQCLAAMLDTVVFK
How it was run: as §1

Measured: log2 ratio of Biotin-Ahx-Ub-VS probe labelling

O=C(CCl)N1CCCC1c1ccsc1 (stereo not given)
inactive: USP42 -0.371 | USP46 -0.105 | USP47 -0.389 | USP48 -0.959 | USP5 0.45 | USP54 0.559 | USP7 -0.795 | USP8 -0.441 | USP9X -0.231 | UniProt O00487 -0.138
